Test results reported in PubChem BioAssay AID1159580 (chemical genetic matrix, 2015).
The whole screen tested about 5,500 compounds, of which about 2,000 (36%) were called active. Roughly 18% stayed inconclusive and do not appear here. Cut-off read from the data, not from the text of the source: active = normalized growth mostly below about 0.91 (no sharp cut-off); inconclusive = no clear call, values can overlap the other calls; inactive = mostly above about 0.92. This is one part of the list.

Assay: chemical genetic growth profiling, strain panel (AID 1159580);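 note: tested at 20 µM; growth read once vehicle control cultures reached saturation at 30 °C; 1 = growth at the plate median or of vehicle wells; lower values mean less growth of the strain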
Settings: S. cerevisiae deletion strains, growth OD
[1] = locus YAL040C, strain CLN3, stronger effect = lower value
[2] = locus YDR150W, strain NUM1, stronger effect = lower value
[3] = locus YDR363W, strain ESC2, stronger effect = lower value
[4] = locus YER002W, strain NOP16, stronger effect = lower value
[5] = locus YJR075W, strain HOC1, stronger effect = lower value
[6] = locus YMR307W, strain GAS1, stronger effect = lower value
[7] = locus YNL128W, strain TEP1, stronger effect = lower value
[8] = locus YNL175C, strain NOP13, stronger effect = lower value
[9] = locus YNL197C, strain WHI3, stronger effect = lower value
[10] = locus YNL224C, strain SQS1, stronger effect = lower value
[11] = locus YOR083W, strain WHI5 (second series), stronger effect = lower value
[12] = locus YCL061C, strain MRC1 (second series), stronger effect = lower value
[13] = locus YGR078C, strain PAC10, stronger effect = lower value
[14] = locus YPL055C, strain LGE1, stronger effect = lower value
[15] = locus YNL322C, strain KRE1, stronger effect = lower value
[16] = locus YHR030C, strain SLT2, stronger effect = lower value
[17] = locus YHR079C, strain IRE1, stronger effect = lower value
[18] = locus YJL095W, strain BCK1, stronger effect = lower value
[19] = locus YJR066W, strain TOR1, stronger effect = lower value
[20] = locus YLR113W, strain HOG1, stronger effect = lower value
[21] = locus YNL183C, strain NPR1, stronger effect = lower value
[22] = locus YOR231W, strain MKK1, stronger effect = lower value
[23] = locus YPL256C, strain CLN2, stronger effect = lower value
[24] = locus YAL013W, strain DEP1, stronger effect = lower value
[25] = locus YNL153C, strain GIM3, stronger effect = lower value

Measured: normalized growth

Nc1ncnc2c1ncn2C1CCCC1
inactive: [1] 1.01 | [2] 1 | [3] 1.02 | [4] 1.01 | locus YGR229C, strain SMI1, stronger effect = lower value 1.02 | [5] 1.04 | [6] 1.01 | [7] 1.03 | [8] 1.01 | [9] 1.01 | [10] 1.03 | [11] 1.01 | locus YPL241C, strain CIN2, stronger effect = lower value 1.01

Nc1ncnc2c1c(-c1ccc(Oc3ccccc3)cc1)cn2C1CCCC1
inactive: [1] 0.94 | [12] 1.01 | [3] 1.02 | [4] 1.02 | [13] 0.934 | [5] 1.02 | [8] 1.01 | [9] 1.1 | [10] 0.952 | [14] 0.989
active: [11] 0.838

C[C@@H]1O[C@@H](O[C@H]2C[C@@H](O)[C@]3(CO)[C@@H]4C(CC[C@]3(O)C2)[C@@]2(O)CC[C@H](C3COC(=O)C3)[C@@]2(C)C[C@H]4O)[C@H](O)[C@H](O)[C@H]1O (stereo not given in full)
inactive: [1] 0.998 | [12] 1 | [2] 0.996 | [3] 1 | [4] 0.996 | [13] 1.01 | [6] 1.01 | [8] 0.98 | [9] 1 | [10] 0.974 | [15] 1.01 | [11] 1.05 | [14] 1.01

CN(C)CCCSC(=N)N
inactive: [16] 0.951 | [17] 0.968 | [18] 0.963 | [19] 0.903 | [20] 0.982 | [21] 0.92 | [22] 0.966 | [23] 0.978

N=C(N)SCCc1ccc(CCSC(=N)N)cc1
inactive: [24] 1.01 | [1] 1 | [12] 0.996 | [2] 1 | [3] 1.04 | [4] 0.996 | [5] 0.987 | [25] 0.964 | [8] 1 | [9] 1.03 | [10] 1.02 | [15] 1 | [11] 0.995 | [14] 1.02

N=C(N)SCCN
inactive: [24] 1.06 | locus YAL021C, strain ccr4, stronger effect = lower value 0.98 | locus YAL026C, strain drs2, stronger effect = lower value 1 | locus YAL030W, strain snc1, stronger effect = lower value 1.01 | [1] 1.05 | locus YBL061C, strain skt5, stronger effect = lower value 1.01 | locus YBR009C, strain hhf1, stronger effect = lower value 1 | locus YBR023C, strain chs3, stronger effect = lower value 1 | locus YBR171W, strain sec66, stronger effect = lower value 1.01 | locus YBR231C, strain swc5, stronger effect = lower value 0.992 | locus YBR279W, strain paf1, stronger effect = lower value 0.998 | locus YCL011C, strain gbp2, stronger effect = lower value 1.01 | locus YCL016C, strain dcc1, stronger effect = lower value 0.999 | [12] 0.995 | locus YCL061C, strain MRC1, stronger effect = lower value 1.01 | locus YCL069W, strain vba3, stronger effect = lower value 1.01 | locus YCR088W, strain abp1, stronger effect = lower value 1 | locus YDL005C, strain med2, stronger effect = lower value 0.997 | locus YDL040C, strain nat1, stronger effect = lower value 0.998 | locus YDR001C, strain nth1, stronger effect = lower value 1.01 | locus YDR069C, strain doa4, stronger effect = lower value 0.999 | locus YDR137W, strain rgp1, stronger effect = lower value 1 | [2] 1.02 | locus YDR159W, strain sac3, stronger effect = lower value 0.995 | locus YDR195W, strain ref2 0.941 | locus YDR297W, strain sur2, stronger effect = lower value 1.01 | locus YDR334W, strain swr1, stronger effect = lower value 1 | locus YDR335W, strain msn5, stronger effect = lower value 1 | locus YDR392W, strain spt3, stronger effect = lower value 0.856 | locus YEL003W, strain gim4, stronger effect = lower value 1.01 | locus YEL037C, strain rad23, stronger effect = lower value 0.996 | locus YEL061C, strain CIN8 (second series), stronger effect = lower value 1 | [4] 0.986 | locus YER015W, strain faa2, stronger effect = lower value 1.01 | locus YER016W, strain bim1, stronger effect = lower value 1 | locus YER111C, strain swi4, stronger effect = lower value 1 | locus YER155C, strain BEM2 (second series), stronger effect = lower value 0.985 | locus YFR010W, strain ubp6, stronger effect = lower value 1.01 | locus YGL167C, strain pmr1, stronger effect = lower value 1.01 | locus YGL173C, strain kem1, stronger effect = lower value 1 | locus YGL227W, strain vid30, stronger effect = lower value 1 | locus YGL240W, strain doc1, stronger effect = lower value 0.985 | locus YGL253W, strain hxk2, stronger effect = lower value 1.01 | [13] 0.994 | locus YHR013C, strain ard1, stronger effect = lower value 0.969 | locus YHR027C, strain rpn1, stronger effect = lower value 1.01 | [16] 1.07 | [17] 1.07 | locus YHR142W, strain chs7, stronger effect = lower value 1.01 | locus YJL092W, strain hpr5, stronger effect = lower value 0.998 | locus YJL095W, strain BCK1 (second series), stronger effect = lower value 0.998 | [18] 1.04 | locus YJL115W, strain asf1, stronger effect = lower value 0.99 | locus YJL129C, strain trk1, stronger effect = lower value 1.03 | locus YJL154C, strain vps35, stronger effect = lower value 0.997 | locus YJL164C, strain tpk1, stronger effect = lower value 1.01 | locus YJL166W, strain qcr8, stronger effect = lower value 1.01 | locus YJL187C, strain SWE1, stronger effect = lower value 1 | [19] 0.976 | [5] 1.01 | locus YKL160W, strain elf1, stronger effect = lower value 0.996 | locus YKR026C, strain gcn3, stronger effect = lower value 1 | locus YKR091W, strain srl3, stronger effect = lower value 1 | locus YLL001W, strain dnm1, stronger effect = lower value 0.999 | locus YLL026W, stronger effect = lower value 0.999 | locus YLL041C, strain sdh2, stronger effect = lower value 1 | locus YLR027C, strain aat2, stronger effect = lower value 1.01 | [20] 1.03 | locus YLR221C, strain rsa3, stronger effect = lower value 1 | locus YLR258W, strain gsy2, stronger effect = lower value 1 | locus YLR262C, strain YPT6 (second series), stronger effect = lower value 0.991 | locus YLR320W, strain mms22, stronger effect = lower value 0.997 | locus YLR342W, strain FKS1, stronger effect = lower value 1.01 | locus YLR370C, strain arc18, stronger effect = lower value 1.01 | locus YLR384C, strain iki3, stronger effect = lower value 1 | locus YML120C, strain ndi1, stronger effect = lower value 0.999 | locus YMR058W, strain fet3, stronger effect = lower value 1 | locus YMR125W, strain sto1, stronger effect = lower value 0.993 | locus YMR129W, stronger effect = lower value 1.02 | locus YMR205C, strain PFK2, stronger effect = lower value 1.01 | locus YMR231W, strain pep5, stronger effect = lower value 0.998 | locus YMR263W, strain SAP30, stronger effect = lower value 1.01 | [6] 1.02 | locus YNL071W, strain lat1, stronger effect = lower value 1 | [7] 0.987 | [25] 1 | [8] 0.991 | [21] 0.989 | [9] 0.992 | locus YNL209W, strain ssb2, stronger effect = lower value 1.01 | [10] 1.01 | locus YNL248C, strain rpa49, stronger effect = lower value 1.01 | locus YNL322C, strain KRE1 (second series), stronger effect = lower value 0.998 | locus YNR049C, strain mso1, stronger effect = lower value 1 | locus YOR001W, strain rrp6, stronger effect = lower value 0.995 | locus YOR070C, strain gyp1, stronger effect = lower value 0.989 | locus YOR080W, strain dia2, stronger effect = lower value 0.996 | [11] 0.997 | locus YOR083W, strain WHI5, stronger effect = lower value 0.995 | locus YOR106W, strain vam3, stronger effect = lower value 1.04 | [22] 1.05 | locus YOR265W, strain rbl2, stronger effect = lower value 1.01 | locus YOR270C, strain vph1, stronger effect = lower value 1.06 | locus YOR290C, strain snf2, stronger effect = lower value 0.956 | locus YPL051W, strain arl3, stronger effect = lower value 0.994 | [14] 1.01 | locus YPL078C, strain atp4, stronger effect = lower value 1.01 | locus YPL106C, strain sse1, stronger effect = lower value 1 | locus YPL240C, strain hsp82, stronger effect = lower value 1.02 | [23] 1.12
active: locus YLR357W, strain rsc2, stronger effect = lower value 0.833
